For 67 compounds, cytotoxicity call results are on record in the antibiotic and cytotoxicity screens of Wong et al. (2023).

In all, about 39,000 compounds went through this assay and about 1,500 (3.8%) were called active. This is one part of a sample in which actives are shown more often than they occur.

This experiment relates to HSkMC (human skeletal muscle cells). Nature of the experiment: cytotoxicity call (relative viability < 0.9). The settings on record: 10 µM.
With `CC1(C)CN(C(=O)Cn2nccn2)C[C@]1(C)O`, the cytotoxicity call is “inactive”.

As to `Clc1ccc(C(Cn2ccnc2)OCc2c(Cl)cccc2Cl)c(Cl)c1.O=[N+]([O-])O` (configuration not stated), the cytotoxicity call is “inactive”.

On to `O=C1O[C@@H](c2ccccc2)[C@@H](c2ccccc2)N2[C@@H](c3ccc(O)cc3)[C@]3(C(=O)Nc4ccccc43)[C@@H](C(=O)NC[C@H](O)c3ccccc3)[C@H]12`, for which the cytotoxicity call is “inactive”.

With `COCC(=O)N1C[C@@H](C)[C@H](OC)CN(C)C(=O)c2ccc(NC(=O)c3ccc(OC)cc3)cc2OC[C@H]1C`, the cytotoxicity call is “inactive”.

On to `COCCNC(=O)C[C@H]1CC[C@@H]2[C@H](COC[C@H](O)CN2C(=O)Nc2ccc3c(c2)OCO3)O1`, for which the cytotoxicity call was “inactive”.

Regarding `CNC1C(O)C(NC)C2OC3(O)C(=O)CC(C)OC3OC2C1O.Cl.Cl` (configuration not stated), the cytotoxicity call was “inactive”.

As to `C[C@@H]1CN([C@@H](C)CO)C(=O)c2cccc(NC(=O)Nc3ccc(C(F)(F)F)cc3)c2O[C@H]1CN(C)C(=O)Nc1cccc2ccccc12`, the cytotoxicity call is “inactive”.

On to `C[C@H]1CN([C@@H](C)CO)C(=O)c2c(c3ccccc3n2C)-c2ccccc2CO[C@H]1CN(C)C(=O)Nc1ccc(-c2ccccc2)cc1`, for which the cytotoxicity call was “inactive”.

As to `O=C(O)CCCCN(CCc1ccccc1OCc1ccc(CCc2ccccc2)cc1)Cc1ccc(C(=O)O)cc1`, the cytotoxicity call is “inactive”.

Turning to `C[C@@H]1CN([C@H](C)CO)C(=O)c2cc(NC(=O)c3ccncc3)ccc2O[C@@H](C)CCCCO[C@@H]1CN(C)C(=O)Nc1cccc2ccccc12`, the cytotoxicity call was “inactive”.

As to `C[C@@H]1O[C@@H](O[C@H]2[C@H](OC(=O)[C@]34CCC(C)(C)C[C@H]3C3=CC[C@H]5[C@@]6(C)CC[C@H](O[C@@H]7O[C@H](CO)[C@@H](O)[C@H](O)[C@H]7O)C(C)(C)[C@@H]6CC[C@@]5(C)[C@]3(C)C[C@H]4O)OC[C@H](O)[C@@H]2O)[C@H](O)[C@H](O[C@@H]2OC[C@H](O)[C@H](O)[C@H]2O)[C@H]1O[C@@H]1OC[C@@H](O)[C@H](O[C@@H]2OC[C@H](O)[C@H](O)[C@H]2O)[C@H]1O`, the cytotoxicity call was “inactive”.

For `CC(C)(O)CC(=O)NCCn1ccc2ncnc(Nc3ccc(Oc4cccc(C(F)(F)F)c4)c(Cl)c3)c21`, the cytotoxicity call was “inactive”.

Take `C[C@H](CO)N1C[C@H](C)[C@H](CN(C)C(=O)Nc2cccc3ccccc23)Oc2ccc(NC(=O)Cc3cn(C)c4ccccc34)cc2C1=O`: the cytotoxicity call was “inactive”.

Regarding `C[C@@H]1CNC[C@H](C)N1`, the cytotoxicity call is “inactive”.

On to `O=C(CN1CCOCC1)NCC[C@@H]1CC[C@@H](NC(=O)c2ccccc2F)[C@@H](CO)O1`, for which the cytotoxicity call is “active”.

Turning to `COc1ccc(NC(=O)Nc2cccc3c2O[C@@H](CN(C)Cc2ccc(C(F)(F)F)cc2)[C@H](C)CN([C@@H](C)CO)C3=O)cc1`, the cytotoxicity call is “inactive”.

Regarding `C[C@@H]1CN([C@@H](C)CO)C(=O)Cc2cc(NS(=O)(=O)c3ccc(F)cc3)ccc2O[C@@H]1CN(C)Cc1ccc(-c2ccccc2)cc1`, the cytotoxicity call is “active”.

Consider `Cc1noc(C)c1NC(=O)Nc1ccc2c(c1)C(=O)N([C@H](C)CO)C[C@H](C)[C@H](CN(C)C(=O)Cc1ccccc1)OCCCC[C@@H](C)O2`, for which the cytotoxicity call is “inactive”.

As to `C[C@@H]1CN([C@@H](C)CO)C(=O)Cc2cc(NC(=O)Nc3ccccc3)ccc2O[C@H]1CN(C)Cc1ccc(Cl)c(Cl)c1`, the cytotoxicity call is “inactive”.

As to `C[C@H](CO)N1C[C@H](C)[C@@H](CN(C)S(=O)(=O)c2ccc(Cl)cc2)OCc2cn(nn2)CCCC1=O`, the cytotoxicity call was “inactive”.

`COc1ccc2c3c(n(c2c1)C)[C@@H](CO)N(C[C@]13CCN(CC1)C(=O)c1ccccc1F)C(=O)Nc1ccc(cc1)F`: the cytotoxicity call was “inactive”.

Take `CC=C(C)C(=O)OC1C(OC(C)=O)C2(CO)C(O)CC3(C)C(=CCC4C5(C)CCC(OC6OC(C(=O)O)C(OC7OC(CO)C(O)C(O)C7O)C(O)C6OC6OC(CO)C(O)C(O)C6O)C(C)(CO)C5CCC43C)C2CC1(C)C` (configuration not stated): the cytotoxicity call is “active”.

For the compound `C[C@H](CO)N1C[C@H](C)[C@H](CN(C)Cc2ccc(Cl)c(Cl)c2)Oc2ccc(NC(=O)Nc3ccc4c(c3)OCO4)cc2CC1=O`, the cytotoxicity call was “active”.

For the compound `COc1ccc(NC(=O)N(C)C[C@H]2Oc3c(NC(=O)Nc4cccc5ccccc45)cccc3C(=O)N([C@@H](C)CO)C[C@@H]2C)cc1`, the cytotoxicity call was “active”.

As to `O=C(O)c1ccccc1-c1c2cc(I)c(=O)c(I)c-2oc2c(I)c(O)c(I)cc12`, the cytotoxicity call is “active”.

With `CO[C@H]1CN(C)C(=O)c2cc(NC(=O)Nc3cccc(Cl)c3)ccc2OC[C@@H](C)N(C(=O)Nc2c(C)noc2C)C[C@H]1C`, the cytotoxicity call was “inactive”.

Regarding `Cc1ccc(S(=O)(=O)Nc2ccc3c(c2)C(=O)N([C@@H](C)CO)C[C@H](C)[C@@H](CN(C)Cc2ccc(-c4ccccc4)cc2)O3)cc1`, the cytotoxicity call was “inactive”.

`O=C(/C=C/c1cccc(-c2cn(-c3cccc(C(=O)N4CCC5(CC4)C(=O)NCN5c4ccccc4)c3)nn2)c1)NO`: the cytotoxicity call was “inactive”.

For `C[C@@H]1CCCCO[C@H](CN(C)Cc2ccc(C(F)(F)F)cc2)[C@@H](C)CN([C@@H](C)CO)C(=O)c2cc(NS(=O)(=O)c3ccc(Cl)cc3)ccc2O1`, the cytotoxicity call is “active”.

For the compound `CO[C@@H](CN(C)S(=O)(=O)c1ccc(C)cc1)[C@@H](C)CN([C@@H](C)CO)S(=O)(=O)c1cccc(Cl)c1`, the cytotoxicity call is “inactive”.

Consider `O=C1C(=O)N(C[C@@H](O)COc2cccc3ccccc23)C(=O)C(=O)N1C[C@@H](O)COc1cccc2ccccc12`, for which the cytotoxicity call is “inactive”.

In the case of `Clc1ccc(-c2nnc(Nc3ccccc3)s2)c(Cl)c1`, the cytotoxicity call was “inactive”.

As to `C[C@@H]1CN([C@@H](C)CO)C(=O)c2c(c3ccccc3n2C)-c2ccccc2CO[C@H]1CN(C)Cc1cccc(F)c1`, the cytotoxicity call is “inactive”.

For `Cc1ccc2sc(C(=O)O)cc2c1`, the cytotoxicity call was “inactive”.

Take `C[C@@H]1CCCCO[C@@H](CN(C)S(=O)(=O)c2ccc(Cl)cc2)[C@@H](C)CN([C@@H](C)CO)C(=O)c2cc(NC(=O)Nc3cccc4ccccc34)ccc2O1`: the cytotoxicity call was “inactive”.

Turning to `CCCCCCCCCCCCC[N+](C)(C)Cc1ccccc1`, the cytotoxicity call is “inactive”.

As for `COc1ccc(S(=O)(=O)Nc2cccc3c2O[C@@H](CN(C)S(=O)(=O)c2c(C)noc2C)[C@H](C)CN([C@H](C)CO)C3=O)cc1`, the cytotoxicity call is “inactive”.

`COc1ccc(S(=O)(=O)N(C)C[C@H]2Oc3ccc(NC(=O)Cn4cnnn4)cc3CC(=O)N([C@H](C)CO)C[C@@H]2C)cc1`: the cytotoxicity call is “inactive”.

In the case of `C[C@H]1CN([C@@H](C)CO)C(=O)c2cc(NS(=O)(=O)c3ccc(F)cc3)ccc2O[C@H]1CN(C)Cc1ccc(Cl)c(Cl)c1`, the cytotoxicity call is “inactive”.

In the case of `C[C@@H]1CN([C@H](C)CO)C(=O)c2cccc(NC(=O)Nc3ccc(C(F)(F)F)cc3)c2O[C@@H]1CN(C)C(=O)Nc1ccccc1`, the cytotoxicity call is “active”.

For `Cc1ccc2cccc(OCCOc3ccccc3C(C)C)c2n1`, the cytotoxicity call was “inactive”.

On to `COc1ccc(NC(=O)Nc2ccc3c(c2)C(=O)N([C@H](C)CO)C[C@H](C)[C@@H](CN(C)Cc2ccc(C(F)(F)F)cc2)O3)cc1`, for which the cytotoxicity call was “inactive”.

Turning to `C[C@@H]1CCCCO[C@@H](CN(C)Cc2ccc(Cl)c(Cl)c2)[C@H](C)CN([C@@H](C)CO)C(=O)c2cc(NC(=O)c3ccccc3)ccc2O1`, the cytotoxicity call is “active”.

`CN1C(=O)c2cc(NC(=O)c3cnccn3)ccc2OC[C@H]2O[C@@H](CC(=O)N[C@@H]3CCN(Cc4ccccc4)C3)CC[C@@H]21`: the cytotoxicity call is “inactive”.

Take `CNc1ccc(-c2nc(N3CCOCC3)c3sc(CN(C)c4ncc(C(=O)NO)cn4)cc3n2)cn1`: the cytotoxicity call is “active”.

Regarding `O=C(C[C@H]1C[C@@H]2c3cc(NC(=O)Nc4ccc(C(F)(F)F)cc4)ccc3O[C@@H]2[C@@H](CO)O1)NCc1cc(F)ccc1F`, the cytotoxicity call was “active”.

Regarding `C[C@H]1CN([C@@H](C)CO)C(=O)c2cc(NC(=O)Nc3ccc(F)cc3)ccc2O[C@@H]1CN(C)C(=O)Nc1cccc2ccccc12`, the cytotoxicity call is “inactive”.

For the compound `C[C@@H]1CCCCO[C@H](CN(C)Cc2ccc(Cl)c(Cl)c2)[C@@H](C)CN([C@@H](C)CO)C(=O)c2cc(NS(=O)(=O)c3ccc(Cl)cc3)ccc2O1`, the cytotoxicity call is “active”.

Take `C[C@@H]1CN([C@H](C)CO)C(=O)c2cccc(NC(=O)Nc3ccccc3)c2O[C@@H]1CN(C)Cc1ccc(Cl)c(Cl)c1`: the cytotoxicity call is “inactive”.

As to `O=C(N[C@@H](c1ccc(-c2ccccc2)cc1)c1cnccn1)C1CCN(Cc2cccc(C(F)(F)F)c2)CC1`, the cytotoxicity call was “inactive”.

On to `C[C@H]1CN([C@@H](C)CO)C(=O)Cc2cc(NC(=O)Nc3ccc(C(F)(F)F)cc3)ccc2O[C@H]1CN(C)Cc1ccccc1`, for which the cytotoxicity call was “active”.

Consider `O=C(CCCCC(=O)N/N=C/[C@H](O)[C@@H](O)[C@@H](O)[C@H](O)C(=O)O)NO`, for which the cytotoxicity call was “inactive”.

Consider `Cc1noc(C)c1NC(=O)N(C)C[C@H]1OCCCC[C@@H](C)Oc2ccc(NC(=O)C3CCCCC3)cc2C(=O)N([C@H](C)CO)C[C@@H]1C`, for which the cytotoxicity call was “inactive”.

In the case of `Cn1c(=O)c2c(ncn2CC(O)CO)n(C)c1=O` (configuration not stated), the cytotoxicity call is “inactive”.

`CCc1nc2ccccc2c(C(=O)Nc2cccc(Cl)c2)c1C`: the cytotoxicity call is “inactive”.

`COc1ccc(S(=O)(=O)Nc2ccc3c(c2)C(=O)N([C@H](C)CO)C[C@@H](C)[C@H](CN(C)C(=O)Nc2ccc4c(c2)OCO4)OCCCC[C@@H](C)O3)cc1`: the cytotoxicity call was “inactive”.

Consider `O=C1N(Cc2ccccc2)Cc2ccccc2[C@H]2OC(c3ccc(OCCCO)cc3)=N[C@@]12Cc1ccccc1`, for which the cytotoxicity call is “inactive”.

Consider `C[C@H]1CN([C@@H](C)CO)C(=O)c2cc(NS(=O)(=O)c3cn(C)cn3)ccc2O[C@H]1CN(C)S(C)(=O)=O`, for which the cytotoxicity call is “inactive”.

As to `C[C@H](CO)N1C[C@H](C)[C@@H](CN(C)Cc2ccc(C(F)(F)F)cc2)Oc2ccc(NC(=O)Nc3ccc4c(c3)OCO4)cc2CC1=O`, the cytotoxicity call was “active”.

On to `COc1ccc(S(=O)(=O)Nc2ccc3c(c2)CC(=O)N([C@@H](C)CO)C[C@@H](C)[C@@H](CN(C)Cc2ccc(Oc4ccccc4)cc2)O3)cc1`, for which the cytotoxicity call was “inactive”.

With `CC(C)(C)[S@](=O)N1Cc2cc(C(=O)NCCc3ccncc3)nc(-c3cccc(-c4ccccc4)c3)c2[C@@H]1CCO`, the cytotoxicity call is “inactive”.

Consider `C=CC[C@@H](CC(=O)N[C@@H](CO)Cc1ccccc1)C(=O)N[C@@H](C)COC(=O)[C@@H](CC=C)CC(=O)OC(C)(C)C`, for which the cytotoxicity call is “inactive”.

For `COc1ccccc1NC(=O)N(C)C[C@H]1Oc2ncc(C#CCN(C)C)cc2C(=O)N([C@@H](C)CO)C[C@H]1C`, the cytotoxicity call was “inactive”.

In the case of `Cc1ccc(S(=O)(=O)Nc2ccc3c(c2)C(=O)N([C@@H](C)CO)C[C@@H](C)[C@H](CN(C)Cc2ccc(C(F)(F)F)cc2)O3)cc1`, the cytotoxicity call is “inactive”.

As to `Cc1ccc(Oc2nnc(-c3cccs3)c3ccccc23)cc1`, the cytotoxicity call is “inactive”.

`CCCNC(=O)c1cc2c(c(-c3cccc(-c4cc5ccccc5o4)c3)n1)[C@@H](CCO)N(C(=O)NC(C)C)C2`: the cytotoxicity call is “inactive”.

As to `COc1ccc(S(=O)(=O)N(C)C[C@@H]2Oc3ccc(NS(=O)(=O)c4cccs4)cc3C(=O)N([C@@H](C)CO)C[C@@H]2C)cc1`, the cytotoxicity call is “inactive”.
